Source: PubChem
The list is not random: actives were taken first. Their share in the collection is about 15%.
ALOX12 inh: blocks human arachidonate 12S-lipoxygenase | P18054 | purified 12hLO, xylenol orange hydroperoxide absorbance | Potency, µM (series often up to 108 µM), without a hit: top-dose activity change, negative = inhibition, actives largely listed as inhibitors | 1.1% of 580,000 active | AID 1671190
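Purified human 12hLO (150 nM final) in 25 mM Hepes, 0.01% Triton X-100, pH 7.0 was preincubated 15 min at room temperature with compound. Then 40 uM arachidonic acid was added, 30 min. Hydroperoxide was read by Fe-XO absorbance ratio 573/405 nm.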
Gal4-VP16 FLuc: inhibits Gal4-VP16 luciferase reporter, ROR gamma counter-screen; Drosophila S2 Gal4-VP16 UAS-luciferase, luminescence, 20 h; Potency, µM (series often up to 53.6 µM), without a hit: top-dose activity, negative = inhibition, hits mostly inhibitors; 3.5% of 310,000 active; AID 2546;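 further: Gal4-VP16 expression switched on by copper sulfate through the metallothionein promoter; nearly all actives have a fitted effect of over 50% in size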
ELG1 repair inh: blocks ELG1-dependent DNA repair in HEK293T cells; HEK293T ELG1-luciferase reporter, luminescence, 16 h; DNA damage induced by 5-fluorouridine; Potency, µM (top dose mostly 46.1 µM), inactives show at the top dose activity change, negative = inhibition, usual class: inhibitors; 2.3% of 330,000 active; AID 504467; further: nearly all actives have a fitted effect of over 55% in size
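Overnight (16 hr) co-exposure of 2,000 cells/well to 5-fluorouridine and compound at 37 °C preceded detection. Luciferase was quantified via ONE-Glo luminescence; loss of signal denotes inhibition.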
RORg inh: inhibitors of mouse ROR gamma transcriptional activity. P51450. 5.4% of 310,000 active. Drosophila S2 Gal4-RORgamma UAS-luciferase reporter, 20 h. Potency, µM (top dose mostly 53.6 µM), without a hit: top-dose activity change, negative = inhibition, usual class: inhibitors; further: nearly all actives have a fitted effect of over 60% in size
Target sequence (P51450 whole entry, looked up, the tested form may be a part): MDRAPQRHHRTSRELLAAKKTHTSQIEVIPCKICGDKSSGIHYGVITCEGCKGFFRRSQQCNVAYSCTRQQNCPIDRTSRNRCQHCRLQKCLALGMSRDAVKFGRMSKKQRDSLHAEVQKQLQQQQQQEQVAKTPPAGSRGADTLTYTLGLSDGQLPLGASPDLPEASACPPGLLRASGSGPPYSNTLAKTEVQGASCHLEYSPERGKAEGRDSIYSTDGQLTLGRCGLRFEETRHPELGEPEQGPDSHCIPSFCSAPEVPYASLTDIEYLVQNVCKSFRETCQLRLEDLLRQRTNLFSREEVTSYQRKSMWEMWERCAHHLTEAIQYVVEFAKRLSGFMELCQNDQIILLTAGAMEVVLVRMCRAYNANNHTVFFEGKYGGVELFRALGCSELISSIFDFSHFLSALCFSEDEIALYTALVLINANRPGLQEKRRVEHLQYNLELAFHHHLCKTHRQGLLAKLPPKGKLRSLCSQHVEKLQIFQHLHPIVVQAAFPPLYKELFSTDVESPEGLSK
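ROR gamma transcriptional activity was tracked as Gal4-UAS luciferase output in stably transfected Drosophila Schneider cells, with compound added 1 hr before 700 uM copper sulfate induction and a 20 hr ambient-temperature incubation.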
DT40 TDP1 no CPT: qHTS for Inhibitors of human tyrosyl-DNA phosphodiesterase 1 (TDP1): qHTS in cells in absence of CPT. Potency, µM (titrated, usually from 46.2 µM), without a hit: at the highest dose activity change, negative = growth inhibition, usual class: inhibitors. DT40 Tdp1-/- hTDP1 cells, no CPT, ATP luminescence, 48 h. 15% of 420,000 active; further: nearly all actives have a fitted effect of over 55% in size
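Compound effects on proliferation are scored in DT40 Tdp1-/-;hTDP1 cells in the absence of CPT. ATP levels (CellTiter-Glo luminescence) are recorded after a ≥48 hr, 37 °C incubation.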
DT40 TDP1 CPT: DT40-hTDP1 cell growth loss with CPT | 12% of 420,000 active | Potency, µM (series often up to 46.2 µM), for the others: top-dose activity change, negative = growth inhibition, hits mostly inhibitors | AID 686979 | chicken DT40 Tdp1-/-;hTDP1 cells + 20 nM CPT, ATP luminescence, 48 h; further: nearly all actives have a fitted effect of over 55% in size
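Cell growth measured by CellTiter-Glo luminescence after a minimum 48 h, 37 C compound exposure with 20 nM CPT in Tdp1-knockout DT40 cells stably expressing hTDP1, seeded 400/well; qHTS titration format.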
* = called active by the depositor; ? = inconclusive; / = no result shown; ! = not active in a repeat; [ ] = dose if it differs, or a comment. The call rests on the fitted dose curve; in most records, active means well fitted curve in the direction sought with a large enough effect; inconclusive means small, poorly fitted or top-dose-only effect, or another doubt; inactive means no such curve, though single readings can be large; an effect the other way counts as inactive or inconclusive. On the % scale 0 is the no-effect control and ±100 the full control effect; potency means the concentration at half of the fitted maximal effect.

SMILES	ALOX12 inh	Gal4-VP16 FLuc	ELG1 repair inh	RORg inh	DT40 TDP1 no CPT	DT40 TDP1 CPT
CCCN(Cc1ccccc1)C(=S)Nc1ccc(SC(F)F)cc1	0%	?	23µM*	8.9µM*	?	2%
O=C(Nc1cccc(Cl)c1F)N1CCC(n2cnnc2C2CC2)C1 (configuration not stated)	28%	/	/	/	/	/
CN1CCN(c2ccc(-c3ccc4ccccc4n3)cc2)CC1	5%	?	?	0.32µM*	18µM*	?
Cn1c(NCCCO)nc2c1c(=O)n(Cc1ccc(Br)cc1)c(=O)n2C	-7%	/	/	/	/	/
COc1ccc(Cl)cc1Cn1c(C)c(C(=O)NCc2cccc(Cl)c2)sc1=O	5%	/	/	/	?	15µM*
Nc1nn(S(=O)(=O)c2ccccc2)cc1-c1ccc([N+](=O)[O-])cc1	-22%	35µM*	5%	?	?	?
O=C(Nc1nc(-c2ccc(S(=O)(=O)N3CCOCC3)cc2)cs1)c1ccccc1	-24%	-10%	13µM*	14%	12µM*	?
CC(C)CC(=O)N=Nc1c(O)[nH]c2ccccc12	-14%	27%	?	7%	-6%	0%
CCN(Cc1ccccc1)S(=O)(=O)c1ccc(F)c(C(=O)Nc2cc(C(F)(F)F)ccc2Cl)c1	-22%	/	/	/	23µM*	16µM*
COc1ccccc1NC(=O)c1sc2nc(N3CCOCC3)c3c(c2c1N)CCCC3	1%	?	0%	?	?	?
C=CCNC(=O)C1CCN(C(=O)N2CC3CC(C2)[C@H]2CCCC(=O)N2C3)CC1 (some centres not stated)	4%	/	/	/	/	/
CN(C)CC1(O)CCN(C(=O)Cn2cc(C(=O)C3CC3)c3ccccc32)C1 (configuration not stated)	30%	/	/	/	/	/
Clc1ccc(CNc2ncnc3[nH]ncc23)c(Cl)c1	-11%	/	/	/	16µM*	?
COc1ccc(CN(CC2CCCO2)C(=O)CN2C(=O)COc3ccccc32)cc1OC (configuration not stated)	-2%	-19%	12µM*	45%	-21%	-11%
Cc1ccc(OCC(=O)c2cc(C)n(-c3ccccc3)c2C)c([N+](=O)[O-])n1	0%	?	-15%	-66%	15µM*	?
COCCNC(=O)[C@@H]1CCC[C@@H](NC(=O)C(C)(C)C)CN(C)C(=O)C1	28%[176 µM]	/	/	/	/	/
O=C(N/N=C/c1c(O)ccc2ccccc12)c1cccc(C(F)(F)F)c1	?	5µM*	?	3.2µM*	1µM*	0.65µM*
COc1ccc(NC(=O)CN(c2cc(C)cc(C)c2)S(=O)(=O)c2c(C)n[nH]c2C)cc1	5%	-7%	-14%	-21%	?	29µM*
CONC(=O)CCN1C(=O)CSc2ccccc21	1%	/	/	/	/	/
CCCCC[C@@H](C)N1C[C@H](COCc2ccccc2)Oc2cc(N3CC[C@H](N(C)C)C3)ccc2S1(=O)=O	-7%	/	/	/	18µM*	?
COc1ccc(NS(=O)(=O)c2ccc3[nH]c4c(c3c2)CCCCCC4)cc1	-23%	/	/	/	?	?
O=C(NCCc1ccc(F)cc1)C(=O)NCC1CCCN1S(=O)(=O)c1ccccc1 (configuration not stated)	15%	/	?	/	8.2µM*	10µM*
O=C(NCc1cccc(Cl)c1)C1CCN(c2nn3cc(-c4ccc(F)cc4)nc3s2)CC1	-16%	/	/	/	?	?
Cc1ccccc1C(=O)N1CC(c2nnc(-c3ccncc3)o2)C2(CCOCC2)C1 (configuration not stated)	11%	/	/	/	/	/
O=C1Nc2c(Br)cccc2C1=O	?	/	?	/	12µM*	8.2µM*
O=C(NC[C@H]1O[C@H](Cc2cc(CN3CCOCC3)on2)CC[C@@H]1O)N1CCOCC1	35%[176 µM]	/	/	/	/	/
N#CC(c1cccc([N+](=O)[O-])c1)C(CC(=O)c1ccccc1)c1ccccc1 (configuration not stated)	12%	/	/	/	23µM*	18µM*
CCCCC[C@@H](C)N1C[C@H](COCc2ccccc2)Oc2cc(N3CC[C@H](O)C3)ccc2S1(=O)=O	-29%	/	/	/	?	?
Oc1ccc2ccccc2c1C=Nc1c(F)c(F)c(F)c(F)c1F	14%	/	/	/	/	/
